# Several values for one entry are separate records, joined by “and”; a condition that tells them apart may be missing. Identical values can stand only once. Results filed as inconclusive are left out. Where a call stands in place of a potency, no number is given. Activity calls are given as the source filed them. Unless noted, the call rests on the fitted dose curve; in most records, active means well fitted curve in the direction sought with a large enough effect; inconclusive means small, poorly fitted or top-dose-only effect, or another doubt; inactive means no such curve, though single readings can be large; an effect the other way counts as inactive or inconclusive. Peptide text beside a SMILES is read from it.
# Key:
# [1] = Cell Viability - LYMP2-012 (AID 982); conditions: LYMP2-012 lymphoblastoid cell viability qHTS; series mostly up to 92.2 µM;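 further: cellular ATP by luciferase luminescence where a drop means cytotoxicity; cells exposed to compound for one day before reading; nearly all actives have a fitted effect of over 55% in size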
# [2] = Cell Viability - LYMP2-014 (AID 983); conditions: LYMP2-014 lymphoblastoid cells, viability qHTS; series mostly up to 92.2 µM;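 further: cells exposed to compound for 24 h at 37 °C; nearly all actives have a fitted effect of over 50% in size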
# Summary of the method: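 Decrease in intracellular ATP after 24 hr treatment at 37 C, measured by luciferase luminescence, indicated cytotoxicity. Concentration-response data were fitted with the standard Hill equation to give AC50.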
# [3] = Cell Viability - LYMP2-016 (AID 984); conditions: LYMP2-016 lymphoblastoid cell viability, qHTS; series mostly up to 92.2 µM;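 further: cells exposed to compound for 24 hours at 37 °C; nearly all actives have a fitted effect of over 55% in size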
# Summary of the method: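 Acute toxicity in a Coriell human lymphoblastoid line is scored as loss of intracellular ATP over 24 h of treatment in complete medium. CellTiter-Glo signal is fitted across concentrations with the Hill equation to give AC50.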
# [4] = Cell Viability - LYMP2-018 (AID 985); conditions: LYMP2-018 lymphoblastoid cells, viability (qHTS); series mostly up to 92.2 µM;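 further: compound exposure lasted 24 hr at 37 °C; nearly all actives have a fitted effect of over 50% in size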
# Summary of the method: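 Acute cytotoxicity is scored as a concentration-dependent drop in intracellular ATP after 24 hr exposure of the lymphoblastoid line in complete culture medium, measured by luciferase luminescence. Potency is expressed as AC50 from Hill modelling.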
# [5] = Cell Viability - LYMP2-020 (AID 986); conditions: series mostly up to 92.2 µM;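 further: cells exposed to compound for 24 h at 37 °C; nearly all actives have a fitted effect of over 55% in size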
# Summary of the method: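 Acute cytotoxicity in a human lymphoblastoid line is scored as a concentration-dependent fall in cellular ATP after 24 hr at 37 C in complete medium. The positive control is tetraoctylammonium bromide, and potency is given as Hill-fit AC50.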
# [6] = Cell Viability - LYMP2-022 (AID 987); conditions: LYMP2-022 lymphoblastoid cell viability; series mostly up to 92.2 µM;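 further: cells exposed to compound for 24 hr; nearly all actives have a fitted effect of over 55% in size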
# Summary of the method: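 Acute toxicity in a human lymphoblastoid line is scored as decreased intracellular ATP after 24 hr compound treatment at 37 C. ATP is measured by CellTiter-Glo luminescence; curves are fitted with the Hill equation to give AC50.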
# [7] = Cell Viability - LYMP2-024 (AID 988); conditions: LYMP2-024 lymphoblastoid cell viability; series mostly up to 92.2 µM;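 further: cells exposed to compound for 24 hr at 37 °C; nearly all actives have a fitted effect of over 60% in size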
# Summary of the method: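 Acute toxicity is measured as concentration-dependent loss of intracellular ATP in a human lymphoblastoid line treated 24 hours at 37 C. Luciferase luminescence quantifies ATP; AC50 values come from standard Hill-equation modelling.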
# [8] = Cell Viability - LYMP2-026 (AID 989); conditions: LYMP2-026 lymphoblastoid cell viability, qHTS; series mostly up to 92.2 µM;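 further: cells exposed to compound for 24 h at 37 °C; nearly all actives have a fitted effect of over 50% in size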
# Summary of the method: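 Concentration-dependent loss of intracellular ATP in human lymphoblastoid cells after 24 hr at 37 C, quantified by luciferase luminescence. AC50 derived from standard Hill equation.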
# [9] = Cell Viability - LYMP1-002 - Assay at 24 hr (AID 993); conditions: LYMP1-002 lymphoblastoid cells viability; series mostly up to 92.2 µM
# Summary of the method: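 qHTS, LYMP1-002 lymphoblastoid, 24 h cpd, 37 C, CellTiter-Glo ATP luminescence; AC50 via Hill eq.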
# [10] = Cell Viability - LYMP1-002 - Assay at 40 hr (AID 994); conditions: LYMP1-002 lymphoblastoid cell viability; series mostly up to 92.2 µM; further: nearly all actives have a fitted effect of over 60% in size
# Summary of the method: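 Viability in the human lymphoblastoid line was measured as intracellular ATP via CellTiter-Glo after 40 hr compound exposure. Tetraoctylammonium bromide served as positive control.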
# [11] = qHTS Assay for Lipid Storage Modulators (AID 1519; calls by dose curve); conditions: Drosophila S3 cells, BODIPY lipid droplet/cell ratio, laser cytometry, cells loaded with oleic acid
# Summary of the method: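 Cells seeded at 5,000 per well were treated with compounds over a concentration series and loaded with oleic acid (400 uM, as added). Lipid droplet fluorescence (488 nm excitation, 500-530 nm channel) was read by laser-scanning cytometry and normalized to 20 uM Triacsin C.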
# [12] = molecular target: Alpha-galactosidase A (Homo sapiens) (UniProt P06280); assay: Counterscreen for Glucocerebrosidase Inhibitors: qHTS Assay for Human alpha-Galactosidase at pH 4.5 (AID 992); conditions: purified enzyme, fluorogenic substrate; series mostly up to 76.9 µM
# Summary of the method: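 Quantitative HTS: compounds tested from 0.7 nM up to 77 uM against 2 nM enzyme with 80 uM 4-MU alpha-D-galactopyranoside. The 20 min room-temperature reaction is stopped with 1M NaOH/1M glycine, pH 10.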
# [13] = molecular target: alpha-glucosidase (Oryza sativa, rice) (UniProt Q653V4); assay: Counterscreen for Glucocerebrosidase Inhibitors: qHTS Assay for Rice alpha-Glucosidase at pH 5.0 (AID 997); conditions: rice alpha-glucosidase enzyme activity; series mostly up to 76.9 µM
# Summary of the method: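 Rice alpha-glucosidase (4 nM final) with 400 uM 4-methylumbelliferyl-alpha-D-glucopyranoside in citrate buffer pH 5.0, 20 min at room temperature, stopped at pH 10; fluorescence 365/440 nm, compounds 0.7 nM–77 uM, AC50 from Hill fits.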
# [14] = measured here: cell count channel max response
# [15] = measured here: lipid channel max response
# Alpha-galactosidase A (Homo sapiens), sequence (P06280 whole entry, looked up): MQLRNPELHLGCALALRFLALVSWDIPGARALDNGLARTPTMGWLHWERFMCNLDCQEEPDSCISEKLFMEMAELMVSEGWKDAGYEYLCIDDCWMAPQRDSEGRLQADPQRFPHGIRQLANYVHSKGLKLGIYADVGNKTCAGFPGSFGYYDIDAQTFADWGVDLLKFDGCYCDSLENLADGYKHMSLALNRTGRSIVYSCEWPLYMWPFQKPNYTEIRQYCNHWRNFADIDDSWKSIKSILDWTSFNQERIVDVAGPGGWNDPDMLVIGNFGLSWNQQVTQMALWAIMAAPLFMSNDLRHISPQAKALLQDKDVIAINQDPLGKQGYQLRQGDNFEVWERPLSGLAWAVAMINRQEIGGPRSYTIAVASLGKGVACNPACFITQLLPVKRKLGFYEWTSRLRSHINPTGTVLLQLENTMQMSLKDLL
Structure (SMILES),Potency [1],Potency [2],Potency [3],Potency [4],Potency [5],Potency [6],Potency [7],Potency [8],outcome [9],Potency [10],"activity change, negative = inhibition ([11]; at 25.7 µM (top of the series))","activity change, negative = inhibition ([11]; at 57.5 µM (top of the series))","max response [11, 14]","max response [11, 15]",outcome [12],outcome [13]
CCCCCCCC/C=C\CCCCCCCC(=O)O,inactive,inactive,inactive,inactive,inactive,inactive,inactive,inactive,inactive,inactive,,,,,,
Cc1ccccc1,inactive,inactive,inactive,inactive,inactive,inactive,inactive,inactive,inactive,inactive,,,,,,
CC(=O)N[C@@H](CC(=O)O)C(=O)N[C@@H](CCC(=O)O)C(=O)O (Ac-Asp-Glu-OH),,,,,,,,,,,-3.36% (inactive),6.33% (inactive),-8.34% and 14.1%,-7.7% and 26.3%,,
O=S(=O)(O)O,inactive,inactive,inactive,inactive,inactive,inactive,inactive,inactive,inactive,inactive,,,,,,
CC(O)CO (stereo not drawn),inactive,inactive,inactive,inactive,inactive,inactive,inactive,inactive,inactive,inactive,,,,,,
COc1ccc(CCNC[C@H](O)c2ccc(O)cc2)cc1OC,,,,,,,,,,,,,,,inactive,inactive
CCCCC/C=C\C/C=C\CCCCCCCC(=O)O,inactive,inactive,inactive,inactive,inactive,inactive,inactive,inactive,inactive,inactive,,,,,,
CCC(=O)NCCC1CCc2ccc3c(c21)CCO3 (stereo not drawn),,,,,,,,,,,,11.3% (inactive),9.34%,23.8%,,
CC(C)=O,inactive,inactive,inactive,inactive,inactive,inactive,inactive,inactive,inactive,inactive,,,,,,
IC(I)I,inactive,inactive,inactive,inactive,inactive,inactive,inactive,inactive,inactive,inactive,,,,,,
Nc1ccn([C@H]2CS[C@@H](CO)O2)c(=O)n1,inactive,inactive,inactive,inactive,inactive,inactive,inactive,inactive,inactive,inactive,,,,,,
CC1=C2[C@@H]([C@H](C)CC[C@H]2/C=C(\C)C(=O)O)[C@H](O)C1,inactive,inactive,inactive,inactive,inactive,inactive,inactive,inactive,inactive,inactive,,,,,,
CCOC(C)=O,inactive,inactive,inactive,inactive,inactive,inactive,inactive,inactive,inactive,inactive,,,,,,
Nc1c(Br)cc(Br)cc1CNC1CCC(O)CC1 (stereo not drawn),,,,,,,,,,,-1.33% (inactive),7.29% (inactive),-4.61% and 6.29%,-3.94% and 15.7%,,
CCCCCCCC(=O)O,inactive,inactive,inactive,inactive,inactive,inactive,inactive,inactive,inactive,inactive,,,,,,
